Bioassay records deposited in PubChem by National Center for Advancing Translational Sciences (NCATS).
Shiga toxin inh – Shiga toxin inhibition; Vero cells, Shiga toxin protein synthesis inhibition reporter; inhibition, % at 38.7 µM; hit rate 9.2% among 290,000; AID 2315; in the data active means inhibition mostly above about 28%, no sharp cut-off; inactive means mostly below about 43%; further: 0% is about no effect
LmPK inhibitor – inhibitors of Leishmania mexicana pyruvate kinase. hit rate 0.37% among 290,000. Q27686. purified LmPK, Kinase-Glo ATP luminescence, 1 h. Potency, µM (highest dose often 57.5 µM), inactives show at the top dose activity change, negative = inhibition, usual class: inhibitors; further: potency means the concentration at half of the fitted maximal effect; on the % scale 0 is the no-effect control and ±100 the full control effect
Target sequence (Q27686 whole entry, looked up): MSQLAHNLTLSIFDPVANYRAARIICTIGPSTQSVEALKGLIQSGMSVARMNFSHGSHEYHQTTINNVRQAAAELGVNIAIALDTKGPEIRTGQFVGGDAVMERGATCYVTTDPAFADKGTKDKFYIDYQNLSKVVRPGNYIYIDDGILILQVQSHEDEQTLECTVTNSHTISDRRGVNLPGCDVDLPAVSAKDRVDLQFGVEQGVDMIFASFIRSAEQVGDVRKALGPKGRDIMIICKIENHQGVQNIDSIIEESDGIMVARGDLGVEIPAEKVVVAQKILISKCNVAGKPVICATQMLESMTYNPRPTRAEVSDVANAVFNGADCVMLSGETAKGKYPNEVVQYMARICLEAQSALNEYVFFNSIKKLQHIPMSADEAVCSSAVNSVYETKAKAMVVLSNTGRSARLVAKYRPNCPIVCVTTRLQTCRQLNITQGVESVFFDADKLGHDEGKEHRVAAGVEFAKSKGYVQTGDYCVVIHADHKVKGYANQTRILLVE
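In 50 mM imidazole pH 7.2 with 7 mM MgCl2, LmPK (0.1 nM) turned over PEP (0.5 mM) and ADP (0.1 mM) for 1 h at room temperature. Luciferase read-out of ATP.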
Cycloheximide cs – counter-screen for Shiga toxin inhibitors: cycloheximide protein synthesis inhibition | AID 2314 | hit rate 12% among 300,000 | max response, % | cell reporter, cycloheximide protein synthesis inhibition counterscreen; in the data active means max response mostly above about 13%, no sharp cut-off; inactive means mostly below about 14%; further: read at 38.3 µM for the half of the compounds with a filed dose; 0% is about no effect
Giardia FBPA inh – Giardia lamblia aldolase inhibition; purified Giardia FBPA; Potency, µM (series often up to 59.6 µM), for the others: top-dose activity, negative = inhibition, actives largely listed as inhibitors; hit rate 0.71% among 290,000; AID 2451; further: potency means the concentration at half of the fitted maximal effect; on the % scale 0 is the no-effect control and ±100 the full control effect; nearly all actives have a fitted effect of over 55% in size
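40 nM FBPA preincubated 10 min at RT with compound (up to 57.5 uM final), then substrate plus GAPDH/TPI/NAD/arsenate coupling and diaphorase/resazurin added. Fluorescence read after 20 min at RT, 525/598 nm.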
NS1 inh – inhibitors of influenza NS1 protein function | Potency, µM (highest dose often 46.1 µM), inactives show at the top dose activity, positive = more growth | hit rate 0.4% among 270,000 | AID 2326; calls by dose curve; further: potency means the concentration at half of the fitted maximal effect; actives are rising curves; nearly all actives have a fitted effect of over 50% in size
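Recovery from NS1-induced slow growth read by OD600 in budding yeast switched to galactose assay medium (pH 6.0, -URA) at 1:100 dilution. Compound 23 nl per well; the matching strain lacking NS1 serves as control.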
* marks the source's active call; other numbers are inactive results; ? = inconclusive; . = not tested or not shown; + = active, no number; [ ] = another dose, or the depositor's remark. The list is not random: actives were taken first. Their share in the collection is about 14%. Unless noted, the call rests on the fitted dose curve; in most records, active means well fitted curve in the direction sought with a large enough effect; inconclusive means small, poorly fitted or top-dose-only effect, or another doubt; inactive means no such curve, though single readings can be large; an effect the other way counts as inactive or inconclusive.

SMILES	Shiga toxin inh	LmPK inhibitor	Cycloheximide cs	Giardia FBPA inh	NS1 inh
CC1(C)Cc2c(cnn2-c2ccccc2)C(=O)/C1=N\NC(=O)c1ccccc1O	32.2	3.7%	16.3*	-8.7%	-74.4%
COc1cccc(-c2cn3nc(C)c(C)nc3n2)c1	167.2*	12.6µM*	41.3*	-0.1%	-4.3%
C/C(=N\NC(=O)c1nn(C)cc1Br)c1ccncc1	92.3*	-3.5%	55.4*	5.1%	-21.3%
CCOC(=O)Cc1csc(NC(=O)c2ccc(Br)o2)n1	35.6*	2.7%	37.7*	4.7%	-54.7%
CC(NC(=O)C1CCN(S(=O)(=O)c2ccc3c(c2)NC(=O)CO3)CC1)c1ccccc1 (stereo unspecified)	-9.2	-5.2%	-2.1	-3.1%	-0.3%
Nn1cnnc1N/N=C\c1ccc(-c2ccccc2[N+](=O)[O-])o1	12.5	-2.0%	17.1*	1.77µM*	2.3%
O=C(NC1CCCC1)C(c1cccnc1)N(C(=O)c1csnn1)c1ccccc1Cl (stereo unspecified)	17.8	-4.2%	-2.3	-3.6%	-4.6%
CCCCNc1nc(C)nc2c1nc(-c1ccccc1)n2CCCN1CCCCC1C (stereo unspecified)	.	.	.	4.0%	.
CC(=O)NCCC(=O)Nc1cc(S(=O)(=O)Nc2ccc(Cl)cc2)ccc1N1CCCC1	-14.0	2.4%	-0.8	-4.8%	-2.8%
O=C(c1cccc([N+](=O)[O-])c1)c1ccccn1	4.8	-11.9%	1.3	8.7%	0.8%
O=C(NNc1ccccc1[N+](=O)[O-])Nc1cccc(Cl)c1	81.0*	-6.6%	47.5*	-18.7%	5.1%
O=C(Nc1ccc2c(c1)OCCO2)c1cccc(S(=O)(=O)N2CCCCC2)c1	83.7*	-8.2%	20.1*	-9.4%	12.6%
CC(C)(C)c1ccc(/C=C/C(=O)Nc2nncs2)cc1	55.5*	0.5%	62.6*	3.0%	-1.7%
COc1ccccc1NC(=S)NNC(=O)c1nn(C)c(C)c1Br	108.5*	1.5%	52.3*	?	-14.0%
COc1ccc(-c2nc3cnc(N(C)C)nc3n(C3CC3)c2=O)cc1	.	.	.	3.1%	.
N#Cc1c(N)nc(N2CCCC2)c(C#N)c1-c1ccc(Cl)cc1	-6.0	1.3%	-1.2	0.0%	-3.2%
O=C(COc1ccc2c(c1)oc(=O)c1ccccc12)NCC1CCC(C(=O)O)CC1 (stereo unspecified)	-0.6	-5.8%	1.9	-2.7%	7.7%
N#Cc1ccc(/C=C/C(=O)c2ccccc2)cc1	46.8*	-11.1%	20.4*	-4.3%	-37.3%
CC(C)C[C@H](NC(=O)c1nc[nH]c1C(=O)N[C@@H](CCCCNC(=O)OC(C)(C)C)C(=O)OC(C)(C)C)C(=O)OCc1ccccc1	7.1	-0.9%	7.6	-11.2%	?
COC(=O)C12CC3(CCC4C5C(C(OCc6ccccc6)C41)C52)OCCO3 (stereo unspecified)	.	.	.	3.0%[12.9 µM]	.
CCOC(=O)Cc1csc(NC(=O)Nc2ccc(Cl)cc2)n1	19.4	4.7%	1.9	-1.4%	-5.3%
COc1cc(OC)cc(C(=O)Nc2ccc3nc4n(c(=O)c3c2)CCCC4)c1	70.1*	-8.7%	27.2*	6.9%	-0.9%
CCC1=NN(C(=O)c2cccc(Br)c2)C(O)(c2ccc(Br)cc2)C1 (stereo unspecified)	70.4*	4.7%	40.8*	13.7%	-42.0%
CC(=O)Nc1nc2c(C)c(Cl)ccc2s1	-4.3	5.3%	-1.8	3.5%	-4.1%
CC(=O)c1cccc(NC(=O)c2ccc3c(c2)CCCC3)c1	56.8*	-3.3%	53.3*	-13.4%	-69.3%
SMILES	Shiga toxin inh	LmPK inhibitor	Cycloheximide cs	Giardia FBPA inh	NS1 inh
C=CCSc1nn2c(=O)c3ccccc3nc2s1	48.2*	?	35.2*	0.0%	-3.5%
CCOC(=O)CN(C)C(=O)CCc1nnc(-c2ccsc2)o1	-7.4	0.5%	-3.4	17.3%	11.5%
O=[N+]([O-])c1cc(S(=O)(=O)c2ccc(O)c([N+](=O)[O-])c2)ccc1O	10.7	10.0%	-3.9	-4.9%	13.1%
COc1cccc(OCc2cc(/C=N/NC(=O)c3ccn[nH]3)ccc2OC)c1	70.8*	2.9%	49.6*	1.0%	9.0%
Cc1ccc(S(=O)(=O)/N=C2/C=C(C3C(=O)CC(C)(C)CC3=O)C(=O)c3ccccc32)cc1	140.4*	-14.7%	40.9*	?	-11.5%
CC(=O)Nc1ccc(NC(=O)CCCCCn2nnc3ccccc3c2=O)cc1	-3.2	10.3%	1.9	-18.7%	0.1%
CC1CCCC(C)N1C(=O)c1ccc(S(=O)(=O)NCc2ccco2)cc1 (stereo unspecified)	46.3*	-4.5%	26.8*	3.2%	1.4%
O=S(=O)(Nc1ccc(-c2nc3cccnc3s2)cc1)c1cc(F)ccc1F	67.3*	-2.9%	36.7*	11.9%	9.7%
Cc1ccc(C(=O)NC(=S)Nc2ccc3c(c2)OCCO3)c(C)c1	71.0*	-2.4%	33.2*	-1.4%	-48.1%
CC[C@H](C)[C@H](NC(=O)[C@H](CCC(=O)O)NC(=O)[C@H](CO)NC(=O)[C@@H](NC(=O)[C@@H](N)CO)C(C)C)C(=O)N[C@@H](CCC(N)=O)C(=O)N[C@@H](CC(C)C)C(=O)N[C@@H](CCSC)C(=O)N[C@@H](Cc1cnc[nH]1)C(=O)N[C@@H](CC(N)=O)C(=O)N[C@@H](CC(C)C)C(=O)NCC(=O)N[C@@H](CCCCN)C(=O)N[C@@H](Cc1cnc[nH]1)C(=O)N[C@@H](CC(C)C)C(=O)N[C@@H](CC(N)=O)C(=O)N[C@@H](CO)C(=O)N[C@@H](CCSC)C(=O)N[C@@H](CCC(=O)O)C(=O)N[C@@H](CCCNC(=N)N)C(=O)N[C@H](C(=O)N[C@@H](CCC(=O)O)C(=O)N[C@@H](Cc1c[nH]c2ccccc12)C(=O)N[C@@H](CC(C)C)C(=O)N[C@@H](CCCNC(=N)N)C(=O)N[C@@H](CCCCN)C(=O)N[C@@H](CCCCN)C(=O)N[C@@H](CC(C)C)C(=O)N[C@@H](CCC(N)=O)C(=O)N[C@@H](CC(=O)O)C(=O)N[C@H](C(=O)N[C@@H](Cc1cnc[nH]1)C(=O)N[C@@H](CC(N)=O)C(=O)N[C@@H](Cc1ccccc1)C(=O)N[C@H](C(=O)N[C@@H](C)C(=O)N[C@@H](CC(C)C)C(=O)NCC(=O)O)C(C)C)C(C)C)C(C)C	-7.3	.	-2.2	-25.8%	.
CCn1ccnc1CN(C)Cc1nc(-c2cccc(Cl)c2)no1	49.1	-6.8%	29.6*	7.1%	-5.6%
Cc1ccccc1C(=O)NC1CC2CCCC(C1)N2C(=O)Nc1ccccc1 (stereo unspecified)	-4.1	4.2%	-0.4	2.7%	-7.4%
CC12CCC=CC1C(c1ccc(/C=C/c3ccccc3)cc1F)N(Cc1ccccc1)C2=O (stereo unspecified)	18.8	.	17.6	-1.8%	.
CC1=CC(C)(C)N=C(Nc2ccc(C)cc2)S1	44.5	0.9%	50.4*	2.6%	-11.5%
COc1cc2c(cc1NC(=O)c1cccnc1)oc1ccccc12	56.9	-9.6%	28.6*	-2.3%	-175.5%
COc1cc(NC2c3ccccc3C(=O)N2c2cc(C)ccn2)cc(OC)c1OC (stereo unspecified)	58.3*	-16.9%	22.8*	?	11.9%
C=COC(=O)/C=C/C	-10.2	.	-3.8	0.4%	.
N#CCOc1ccccc1/C=C/c1nc2ccccc2c(=O)[nH]1	83.2*	2.3%	29.6*	-14.4%	16.0%
C[C@@H](C(=O)Cc1ccc2ccccc2c1)[C@@H]1C[C@@]1(C)[C@@H](NP(=O)(c1ccccc1)c1ccccc1)c1ccccc1	.	.	.	-1.0%	.
Cc1ccc(C)c(NC(=O)CCc2nnc3ccc(NCc4ccco4)nn23)c1	-9.4	6.9%	-2.4	9.4%	-3.8%
C=CCn1c(NCc2ccc3c(c2)OCO3)nc2ccccc21	+	1.4%	33.0*	-0.9%	-7.7%
COc1ccc(OC)c(NS(=O)(=O)c2ccc(-c3coc(C)n3)cc2)c1	-8.5	11.1%	-2.8	-0.7%	-13.0%
COc1cccc(/C=N/N2C(=O)NC3(CCCCC3)C2=O)c1O	51.4	-16.6%	37.2*	0.6%	9.0%
COc1c(O)cc2c(-c3ccccc3)cc(=O)oc2c1OC	.	.	.	3.7%	.
CCn1ncc(/C=N\NC(=O)COc2ccccc2)c1C	67.2*	0.4%	8.7	1.0%	1.4%
Cc1ccc(NC(=O)NNC(=O)c2cc3ccccc3cc2O)cc1C	-7.3	-8.3%	1.7	11.0%	9.5%
COc1ccc(-c2nnc(SCC(=O)c3ccc(C)o3)o2)cc1	33.3	0.0%	12.6*	1.6%	1.9%
COc1cc2c(cc1NC(=O)C(C)OC(=O)c1ccc(S(=O)(=O)Nc3ccccc3Cl)cc1)oc1ccccc12 (stereo unspecified)	31.3*	5.5%	24.1*	-2.6%	-1.4%
COc1cccc(/C=N/NC(=O)c2cccc3ccccc23)c1	8.5	7.1%	13.4	-10.6%	-6.1%
COCC(=O)N1CCC2(CCCN(c3cccc(-c4ccccc4)c3)C2)CC1	.	.	.	-4.2%	.
